# Data taken from PubChem BioAssay (NCI).
# The panel holds about 83,000 compounds, 20% with a hit somewhere; the sample as a whole holds those more often.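 Single-concentration screen, 48 h exposure, 96-well plates. Endpoint: percent growth. Below 10 = active.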 Values without a mark were called inactive. The source made the active and inactive calls.
# System: MALME-3M melanoma
# Test: NCI-60 one-dose screen, 48 h (100 = growth as untreated, 0 = no growth, -100 = all killed)
# Settings: 10 µM unless noted
row,SMILES,growth
1,NC(CCl)=NCC12CC3CC(CC(C3)C1)C2,25.4%
2,COc1ccc2c(c1)Nc1ccccc1S2,105%
3,CN1CCCN(C(c2ccccc2)c2ccc(Br)cc2)CC1 (centres undefined),63.1%
4,CCNc1ncnc2[nH]ncc12,72%
5,CC(C)(CC(=O)O)CC(=O)O,107%
6,CCc1ccccc1C(=O)N(CC)CC,102%
7,COc1cc2c(c(OC)c1OC)-c1ccc(SC)c(=O)cc1[C@@H](NC1OC(CO)C(O)C(O)C1O)CC2 (some centres undefined),54.6%
8,O=[N+]([O-])c1c(Cl)ncnc1Cl,104%
9,CCN(C(=O)Nc1ccccc1Cl)c1ccccc1,100%
10,CC(C)(C)CC1(C)NC(=O)NC1=O (centres undefined),111%
11,O=C(c1ccc(Cl)cc1)N1CCCCC1,109%
12,CC(C)c1ccccc1NC(=O)N1CCC(C(C)C)CC1,105%
13,C=C1SC(=Nc2c(C)cccc2C)N(c2nc(Cl)nc(Cl)n2)C12CCCCC2,90.3%
14,CCCCCCCCCCCCCCCCOc1ccccc1NC(=O)CC(C)=O,117%
15,O=C(O)CC1=CCCCC1,90.8%
16,CCOC(=O)c1ccc(Nc2sc(C(=O)c3ccc(Br)cc3)c(N)c2C#N)cc1,31.8%
17,NNc1ncnc2c1ncn2C1OC(CO)C(O)C1O (centres undefined),122%
18,NS(=O)(=O)c1cc(=O)[nH]c(=O)[nH]1,90.7%
19,CC(C)NC(=O)OCc1c(COC(=O)NC(C)C)c(-c2ccc(Cl)cc2)n2c1CCC2,59.3%

row,SMILES,growth
1,Cc1ccnc(Nc2nc3ccccc3[nH]2)n1,104%
2,NNc1ncnc2nc[nH]c12,120%
3,O=S(=O)(O)c1cccnc1,90.1%
4,O=C(O)c1cc(I)ccc1O,90.3%
5,Nc1nc2nnc(-c3ccccc3)c(-c3ccccc3)n2n1,125%
6,Nc1cc(N)ncn1,106%
7,Clc1ncnc2nc[nH]c12,106%
8,N=C(N)c1nn(C2OC(CO)C(O)C2O)c2nc[nH]c(=O)c12 (centres undefined),-39.9% (active)
9,CCN(CC)CCCC(C)NC(=S)N/N=C(\C)c1ccccn1 (centres undefined),33.5%
10,C[n+]1c(/C=C\C=C\N2CCCCC2)sc2ccccc21,-4.48% (active)
11,S=c1nc2[nH]c3ccccc3c2n[nH]1,97.7%
12,Cn1c2ccccc2c2nnc(NCCCCO)nc21,98.3%
13,O=C(NC1CCCCC1)c1ccc(Cl)cc1,106%
14,CNc1ccccc1C(=O)N/N=C/C=C/c1ccccc1,31.5%
15,C[n+]1cc2cc3c(cc2c2ccccc21)OCO3,-0.635% (active)
16,CN(C)c1ncnc2c1cnn2C,103%
17,CC(C)(C)NCCC(O)c1cc(C(F)(F)F)nc2c(C(F)(F)F)cccc12 (centres undefined),102%
18,Cc1ccc(NC(=S)N2CCOCC2)cc1C,93.8%

# System: MDA-MB-231 breast
# Test: as above
# Settings: 10 µM unless noted
row,SMILES,growth
1,NC(CCl)=NCC12CC3CC(CC(C3)C1)C2,-15.8% (active)
2,COc1ccc2c(c1)Nc1ccccc1S2,109%
3,CN1CCCN(C(c2ccccc2)c2ccc(Br)cc2)CC1 (centres undefined),49%
4,CCNc1ncnc2[nH]ncc12,107%
5,CC(C)(CC(=O)O)CC(=O)O,95.5%
6,CCc1ccccc1C(=O)N(CC)CC,100%
7,COc1cc2c(c(OC)c1OC)-c1ccc(SC)c(=O)cc1[C@@H](NC1OC(CO)C(O)C(O)C1O)CC2 (some centres undefined),7.41% (active)
8,O=[N+]([O-])c1c(Cl)ncnc1Cl,120%
9,CCN(C(=O)Nc1ccccc1Cl)c1ccccc1,109%
10,CC(C)(C)CC1(C)NC(=O)NC1=O (centres undefined),118%
11,O=C(c1ccc(Cl)cc1)N1CCCCC1,94.4%
12,CC(C)c1ccccc1NC(=O)N1CCC(C(C)C)CC1,117%
13,C=C1SC(=Nc2c(C)cccc2C)N(c2nc(Cl)nc(Cl)n2)C12CCCCC2,115%
14,CCCCCCCCCCCCCCCCOc1ccccc1NC(=O)CC(C)=O,87.4%
15,O=C(O)CC1=CCCCC1,98%
16,CCOC(=O)c1ccc(Nc2sc(C(=O)c3ccc(Br)cc3)c(N)c2C#N)cc1,52.9%
17,NNc1ncnc2c1ncn2C1OC(CO)C(O)C1O (centres undefined),10.7%
18,NS(=O)(=O)c1cc(=O)[nH]c(=O)[nH]1,115%
19,CC(C)NC(=O)OCc1c(COC(=O)NC(C)C)c(-c2ccc(Cl)cc2)n2c1CCC2,65.8%

row,SMILES,growth
1,Cc1ccnc(Nc2nc3ccccc3[nH]2)n1,109%
2,NNc1ncnc2nc[nH]c12,14.9%
3,O=S(=O)(O)c1cccnc1,103%
4,O=C(O)c1cc(I)ccc1O,110%
5,Nc1nc2nnc(-c3ccccc3)c(-c3ccccc3)n2n1,88.7%
6,Nc1cc(N)ncn1,96.1%
7,Clc1ncnc2nc[nH]c12,99%
8,N=C(N)c1nn(C2OC(CO)C(O)C2O)c2nc[nH]c(=O)c12 (centres undefined),-15.3% (active)
9,CCN(CC)CCCC(C)NC(=S)N/N=C(\C)c1ccccn1 (centres undefined),36.8%
10,C[n+]1c(/C=C\C=C\N2CCCCC2)sc2ccccc21,17.7%
11,S=c1nc2[nH]c3ccccc3c2n[nH]1,86.6%
12,Cn1c2ccccc2c2nnc(NCCCCO)nc21,99.3%
13,O=C(NC1CCCCC1)c1ccc(Cl)cc1,113%
14,CNc1ccccc1C(=O)N/N=C/C=C/c1ccccc1,49.3%
15,C[n+]1cc2cc3c(cc2c2ccccc21)OCO3,90.1%
16,CN(C)c1ncnc2c1cnn2C,109%
17,CC(C)(C)NCCC(O)c1cc(C(F)(F)F)nc2c(C(F)(F)F)cccc12 (centres undefined),55.1%
18,Cc1ccc(NC(=S)N2CCOCC2)cc1C,99.9%
